Test results reported in paper PMC5540273 (PLoS ONE, 2017).
Read-outs that look alike come from different tables or passages of the source.

How the values were obtained:
Conditions in all cases: n = 1
[1] = system: TNIK
[2] = system: TNK1
[3] = system: TNK2
[4] = system: TNNI3K
[5] = system: T1, TRKA
T1 construct: gene NTRK1

[6] = system: TRKB
[7] = system: T2, TRKC
T2 construct: gene NTRK3

[8] = system: TRPM6
[9] = system: TSSK1B
[10] = system: TSSK3
[11] = concentration: 1 μM, replicates: in singlicate
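Also: KINOMEscan kinase panel screen.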

Row | SMILES | %Inh [1, 11] | %Inh [2, 11] | %Inh [3, 11] | %Inh [4, 11] | %Inh [5, 11] | %Inh [6, 11] | %Inh [7, 11] | %Inh [8, 11] | %Inh [9, 11] | %Inh [10, 11] | %Inh ([1]; 1 µM) | %Inh ([2]; 1 µM) | %Inh ([3]; 1 µM) | %Inh ([4]; 1 µM) | %Inh ([5]; 1 µM) | %Inh ([6]; 1 µM) | %Inh ([7]; 1 µM) | %Inh ([8]; 1 µM) | %Inh ([9]; 1 µM) | %Inh ([10]; 1 µM)
1 | Cc1cccc(-c2nc(Nc3ccncc3)c3ccccc3n2)n1 [GW855857] | 29% | 39% | 0% | 20% | 0% | 0% | 0% | 0% | 0% | 0% | – | – | – | – | – | – | – | – | – | –
2 | COc1ccccc1CNC(=O)c1cc(C(=O)c2ccccc2C)c[nH]1 [GSK364507] | 0% | 0% | 17% | 0% | 0% | 24% | 2% | 21% | 16% | 6% | – | – | – | – | – | – | – | – | – | –
3 | O=C1NC(=O)C(N2CCc3ccccc32)=C1c1ccccc1Cl [SB-373598] | 5% | 3% | 11% | 4% | 22% | 0% | 4% | 11% | 8% | 18% | – | – | – | – | – | – | – | – | – | –
4 | Cl.Oc1ccc(-c2nc(-c3ccccc3)[nH]c2-c2ccncc2)cc1 [SB-428218] | 0% | 0% | 10% | 0% | 0% | 63% | 64% | 0% | 0% | 0% | – | – | – | – | – | – | – | – | – | –
5 | Fc1cc(Cl)ccc1Nc1ccnc2cc(-c3ccc(CN4CCCCC4)o3)ccc12 [GW560116] | 10% | 0% | 2% | 0% | 4% | 19% | 12% | 0% | 0% | 8% | – | – | – | – | – | – | – | – | – | –
6 | CCn1c(-c2cccnc2O)nc2cnccc21 [SB-736715] | 0% | 8% | 0% | 0% | 0% | 3% | 0% | 0% | 0% | 0% | – | – | – | – | – | – | – | – | – | –
7 | Cc1ccc(NC(=O)Nc2cccc(C(F)(F)F)c2)cc1 [GSK955403] | – | – | – | – | – | – | – | – | – | – | 3% | 17% | 2% | 0% | 0% | 0% | 0% | 0% | 0% | 8%
8 | CC(C)(C)c1ccc(C(=O)Nc2cn3cc(Cl)ccc3n2)cc1 | 4% | 30% | 2% | 0% | 0% | 0% | 0% | 0% | 0% | 0% | – | – | – | – | – | – | – | – | – | –
9 | O=C(Nc1ccc2c(c1)OCO2)NC1CCN(c2ccnc(Nc3ccc(F)cc3)n2)C1 (centres unmarked) [GSK1379724] | 0% | 16% | 10% | 0% | 0% | 19% | 57% | 8% | 0% | 18% | – | – | – | – | – | – | – | – | – | –
10 | Cl.NC(=O)c1cccc(Nc2nccc(Nc3ccc(Oc4cccc(Cl)c4)c(Cl)c3)n2)c1 [GW659008] | 2% | 77% | 29% | 4% | 0% | 0% | 0% | 13% | 0% | 4% | – | – | – | – | – | – | – | – | – | –
11 | CN1C(=O)C(Nc2ccc(Cl)c(C(=O)O)c2)=C(c2ccc(Cl)cc2)C1=O [SB-404290] | 13% | 13% | 0% | 0% | 0% | 0% | 22% | 10% | 0% | 0% | – | – | – | – | – | – | – | – | – | –
12 | Cn1ccc2ncnc(Oc3ccc(Nc4nc5ccccc5[nH]4)cc3)c21 | 0% | 0% | 0% | 0% | 0% | 0% | 0% | 100% | 0% | 0% | – | – | – | – | – | – | – | – | – | –
13 | Cc1cccc(-c2nc(Nc3ccc4[nH]ncc4c3)c3ccccc3n2)n1 [GW857175] | 4% | 0% | 10% | 0% | 52% | 12% | 17% | 19% | 72% | 51% | – | – | – | – | – | – | – | – | – | –
14 | COc1ccc(Nc2nccc(NCCNC(=O)Nc3ccccc3F)n2)cc1 [GSK1379901] | 0% | 0% | 31% | 14% | 0% | 0% | 18% | 11% | 0% | 7% | – | – | – | – | – | – | – | – | – | –
15 | O=C(O)COc1ncnc2cc(-c3ccc4[nH]ncc4c3)sc12 | 10% | 0% | 0% | 0% | 33% | 42% | 0% | 6% | 0% | 0% | – | – | – | – | – | – | – | – | – | –
16 | CCn1c(-c2ccccn2)nc2cnccc21 [SB-736398] | 0% | 7% | 9% | 0% | 0% | 59% | 52% | 0% | 5% | 12% | – | – | – | – | – | – | – | – | – | –
17 | Cn1cncc1-c1ccc2ncnc(Nc3ccc(OCc4ccccc4)cc3)c2c1 [GW320571] | 0% | 0% | 29% | 23% | 45% | 0% | 0% | 0% | 29% | 16% | – | – | – | – | – | – | – | – | – | –
